# Measured values reported in PubChem BioAssay (EPA / NIEHS).
# Results filed as inconclusive are left out. Some compounds were tested as several samples or in several runs, with calls that do not always agree. Activity calls are given as the source filed them. The calls were made as follows, unless noted: active = hit-call score of the fitted dose curve at least 0.9, where 1 is the maximum; inconclusive = response in the unintended direction; inactive = score below 0.9.
# Tests used:
# [1] = molecular target: Bile acid receptor (Homo sapiens) (UniProt Q96RI1); assay: ATG_IR1_CIS: Attagene CIS-FACTORIAL HepG2 Assay for human Nuclear Receptor Subfamily 1 Group H Member 4 (NR1H4), IR1 submotif (AID 2282946; active = hit-call score of the fitted dose curve at least 0.9, where 1 is the maximum; inactive = score below 0.9); settings: IR1 reporter transcription, actives raise or lower the signal
# Chain of Bile acid receptor (Homo sapiens) (Q96RI1 whole entry, looked up): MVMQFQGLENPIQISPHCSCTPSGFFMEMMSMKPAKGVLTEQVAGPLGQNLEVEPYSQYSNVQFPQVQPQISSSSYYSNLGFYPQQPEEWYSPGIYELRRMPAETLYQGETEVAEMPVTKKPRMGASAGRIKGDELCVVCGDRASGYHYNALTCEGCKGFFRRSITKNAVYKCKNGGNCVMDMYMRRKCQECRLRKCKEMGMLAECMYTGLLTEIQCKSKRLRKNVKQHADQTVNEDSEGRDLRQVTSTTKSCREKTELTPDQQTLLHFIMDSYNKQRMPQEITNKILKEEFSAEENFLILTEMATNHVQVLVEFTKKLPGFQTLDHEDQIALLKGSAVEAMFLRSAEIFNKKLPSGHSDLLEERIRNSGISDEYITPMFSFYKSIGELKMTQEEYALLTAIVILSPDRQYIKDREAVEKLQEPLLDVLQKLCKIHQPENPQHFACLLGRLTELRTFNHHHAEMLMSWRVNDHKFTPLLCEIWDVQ
# Procedure, shortened: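 Transient MRTU transfection, HepG2; 24 h dosing; RNA → RT-PCR → 6-FAM primer extension → HpaI digest → capillary electrophoresis fluorescence. Gain/loss of signal fitted relative to DMSO.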
# [2] = ATG_PPRE_CIS: Attagene CIS-FACTORIAL HepG2 Assay for human Peroxisome Proliferator-activated Response Element (PPRE) (AID 2282958; active = hit-call score of the fitted dose curve at least 0.9, where 1 is the maximum; inactive = score below 0.9); settings: HepG2 PPRE cis-element reporter, Attagene transcription factor profiling; actives raise or lower the signal
# Procedure, shortened: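 HepG2 cells transiently transfected with multiplexed cis-element reporter units measure endogenous transcription factor activity. After 24 h compound exposure, reporter mRNA is quantified by RT-PCR, 6-FAM labeling, HpaI digestion and capillary electrophoresis; bidirectional fits are made against DMSO baseline.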
# [3] = ATG_M_19_TRANS: Attagene TRANS-FACTORIAL HepG2 Assay for M19 Transcription Factor (Internal Marker) (AID 2282974); settings: HepG2 Attagene TRANS-FACTORIAL M19 internal marker reporter
# Procedure, shortened: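 HepG2 cells transiently transfected with multiple GAL4-UAS reporter transcription units were exposed to chemicals for 24 h. Reporter mRNA was read by RT-PCR, 6-FAM primer extension, HpaI digestion and capillary electrophoresis; gain of signal fitted relative to DMSO.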
# [4] = ATG_GAL4_TRANS: Attagene TRANS-FACTORIAL HepG2 Assay for GAL4 (Internal Marker) (AID 2282976); settings: HepG2 Attagene TRANS GAL4 internal marker reporter
# Procedure, shortened: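 RT-PCR/capillary electrophoresis readout of reporter mRNA. HepG2, transient MRTU transfection (GAL4-UAS reporters), 24 h compound exposure. Background-control endpoint, positive direction vs DMSO baseline.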
# [5] = molecular target: Oxysterols receptor LXR-beta (Homo sapiens) (UniProt P55055); assay: ATG_LXRb_TRANS: Attagene TRANS-FACTORIAL HepG2 Assay for human Liver X Receptor beta (LXRb) (AID 2282981); settings: HepG2 Attagene TRANS GAL4-LXRb reporter, mRNA
# Chain of Oxysterols receptor LXR-beta (Homo sapiens) (P55055 whole entry, looked up, the tested form may be a part): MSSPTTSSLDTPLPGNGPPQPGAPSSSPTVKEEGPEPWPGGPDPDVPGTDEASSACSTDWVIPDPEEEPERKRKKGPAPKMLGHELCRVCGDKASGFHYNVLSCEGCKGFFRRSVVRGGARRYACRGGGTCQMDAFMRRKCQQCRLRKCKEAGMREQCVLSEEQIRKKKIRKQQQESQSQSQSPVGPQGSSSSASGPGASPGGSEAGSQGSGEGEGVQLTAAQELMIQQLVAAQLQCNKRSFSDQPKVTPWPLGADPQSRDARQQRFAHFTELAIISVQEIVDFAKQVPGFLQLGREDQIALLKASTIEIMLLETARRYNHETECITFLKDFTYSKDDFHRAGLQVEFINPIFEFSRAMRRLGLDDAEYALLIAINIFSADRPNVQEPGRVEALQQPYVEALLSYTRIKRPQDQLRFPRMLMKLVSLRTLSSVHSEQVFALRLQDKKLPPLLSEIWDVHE
# Procedure, shortened: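 In this TRANS format, exogenous chimeric NR-Gal4 protein activity, not endogenous factors, drives reporter expression in transfected human HepG2 cells. Exposure lasted 24 h; reporter mRNA was read by fluorescent capillary electrophoresis.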
# [6] = ATG_M_32_TRANS: Attagene TRANS-FACTORIAL HepG2 Assay for M32 Transcription Factor (Internal Marker) (AID 2282984); settings: HepG2 Attagene TRANS M32 internal marker reporter;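 also: transcript level of a background control reporter unit measured by RT-PCR and capillary electrophoresis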
# Procedure, shortened: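 Human hepatoma HepG2, transient MRTU transfection, 24 h treatment. RNA → RT-PCR → fluorescent primer extension → HpaI digest (2 h, 37 C) → CE. Positive-direction fit vs DMSO.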
# [7] = molecular target: human Peroxisome Proliferator-activated Receptor delta (PPARd), PPARD (gene 5467) (UniProt Q03181); assay: ATG_PPARd_TRANS: Attagene TRANS-FACTORIAL HepG2 Assay for human Peroxisome Proliferator-activated Receptor delta (PPARd) (AID 2283002)
# Chain of human Peroxisome Proliferator-activated Receptor delta (PPARd), PPARD (gene 5467) (Q03181 whole entry, looked up, the tested form may be a part): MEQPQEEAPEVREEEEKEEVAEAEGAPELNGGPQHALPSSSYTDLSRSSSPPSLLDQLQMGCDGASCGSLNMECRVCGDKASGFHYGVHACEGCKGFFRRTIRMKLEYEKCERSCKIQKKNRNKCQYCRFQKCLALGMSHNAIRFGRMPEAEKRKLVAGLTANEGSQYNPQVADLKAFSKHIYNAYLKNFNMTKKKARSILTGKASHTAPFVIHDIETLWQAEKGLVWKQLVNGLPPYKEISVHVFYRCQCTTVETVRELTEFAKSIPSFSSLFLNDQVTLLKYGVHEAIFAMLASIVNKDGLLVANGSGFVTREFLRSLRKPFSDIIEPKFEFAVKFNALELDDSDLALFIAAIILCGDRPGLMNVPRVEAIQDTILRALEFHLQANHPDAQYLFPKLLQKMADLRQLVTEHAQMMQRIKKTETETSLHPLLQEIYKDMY
# Procedure, shortened: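 HepG2 cells transiently transfected with multiplexed GAL4-UAS reporter units and exogenous chimeric NR-Gal4 proteins; 24 h compound exposure. Reporter mRNA measured by RT-PCR, 6-FAM labelling, HpaI digestion and capillary electrophoresis; gain of signal versus DMSO.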
# [8] = molecular target: human RAR-related Orphan Receptor beta (RORb), RORB (gene 6096) (UniProt Q92753); assay: ATG_RORb_TRANS: Attagene TRANS-FACTORIAL HepG2 Assay for human RAR-related Orphan Receptor beta (RORb) (AID 2283010)
# Chain of human RAR-related Orphan Receptor beta (RORb), RORB (gene 6096) (Q92753 whole entry, looked up, the tested form may be a part): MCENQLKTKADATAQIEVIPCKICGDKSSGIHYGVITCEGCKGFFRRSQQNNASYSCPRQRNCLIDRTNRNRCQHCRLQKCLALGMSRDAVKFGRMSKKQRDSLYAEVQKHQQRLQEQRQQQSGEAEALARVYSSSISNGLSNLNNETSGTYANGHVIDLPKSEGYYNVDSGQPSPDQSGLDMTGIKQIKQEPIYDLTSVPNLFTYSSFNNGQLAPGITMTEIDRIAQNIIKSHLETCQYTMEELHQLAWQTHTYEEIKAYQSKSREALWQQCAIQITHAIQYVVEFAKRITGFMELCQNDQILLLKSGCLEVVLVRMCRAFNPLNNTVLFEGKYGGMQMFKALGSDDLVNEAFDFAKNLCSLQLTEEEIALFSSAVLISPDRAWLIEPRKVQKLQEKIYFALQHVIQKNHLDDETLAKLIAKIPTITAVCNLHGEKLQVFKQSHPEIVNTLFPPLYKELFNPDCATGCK
# Procedure, shortened: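 HepG2 cells transiently transfected with GAL4-UAS reporter units expressing chimeric NR-Gal4 protein; reporter mRNA measured 24 h after dosing by RT-PCR, 6-FAM labelling and capillary electrophoresis. Gain-of-signal fitted relative to DMSO baseline.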
# [9] = molecular target: human RAR-related Orphan Receptor gamma (RORg), RORC (gene 6097) (UniProt P51449); assay: ATG_RORg_TRANS: Attagene TRANS-FACTORIAL HepG2 Assay for human RAR-related Orphan Receptor gamma (RORg) (AID 2283011)
# Chain of human RAR-related Orphan Receptor gamma (RORg), RORC (gene 6097) (P51449 whole entry, looked up, the tested form may be a part): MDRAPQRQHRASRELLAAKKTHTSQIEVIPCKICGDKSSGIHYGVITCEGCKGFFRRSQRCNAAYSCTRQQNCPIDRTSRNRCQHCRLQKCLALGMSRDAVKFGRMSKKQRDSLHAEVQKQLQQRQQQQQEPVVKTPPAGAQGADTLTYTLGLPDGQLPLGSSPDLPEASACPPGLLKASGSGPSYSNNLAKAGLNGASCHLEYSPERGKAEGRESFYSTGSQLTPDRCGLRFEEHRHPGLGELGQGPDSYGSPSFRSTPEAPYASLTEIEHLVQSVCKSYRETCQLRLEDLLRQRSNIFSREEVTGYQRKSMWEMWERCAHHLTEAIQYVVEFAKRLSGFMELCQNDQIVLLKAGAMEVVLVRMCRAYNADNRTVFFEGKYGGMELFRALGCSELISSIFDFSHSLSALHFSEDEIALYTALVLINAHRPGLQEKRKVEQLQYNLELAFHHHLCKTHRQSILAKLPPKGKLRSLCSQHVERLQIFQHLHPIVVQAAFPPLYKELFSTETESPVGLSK
# Procedure, shortened: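 Transient MRTU transfection of HepG2 (TRANS format, exogenous NR-Gal4 chimera). 24 h dosing. Total RNA → oligo(dT) RT → PCR → 6-FAM labelling → HpaI cut → CE. Gain vs DMSO.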
# [10] = molecular target: human Thyroid Receptor alpha (THRa1), THRA (gene 7067) (UniProt P10827); assay: ATG_THRa1_TRANS: Attagene TRANS-FACTORIAL HepG2 Assay for human Thyroid Receptor alpha (THRa1) (AID 2283014)
# Chain of human Thyroid Receptor alpha (THRa1), THRA (gene 7067) (P10827 whole entry, looked up, the tested form may be a part): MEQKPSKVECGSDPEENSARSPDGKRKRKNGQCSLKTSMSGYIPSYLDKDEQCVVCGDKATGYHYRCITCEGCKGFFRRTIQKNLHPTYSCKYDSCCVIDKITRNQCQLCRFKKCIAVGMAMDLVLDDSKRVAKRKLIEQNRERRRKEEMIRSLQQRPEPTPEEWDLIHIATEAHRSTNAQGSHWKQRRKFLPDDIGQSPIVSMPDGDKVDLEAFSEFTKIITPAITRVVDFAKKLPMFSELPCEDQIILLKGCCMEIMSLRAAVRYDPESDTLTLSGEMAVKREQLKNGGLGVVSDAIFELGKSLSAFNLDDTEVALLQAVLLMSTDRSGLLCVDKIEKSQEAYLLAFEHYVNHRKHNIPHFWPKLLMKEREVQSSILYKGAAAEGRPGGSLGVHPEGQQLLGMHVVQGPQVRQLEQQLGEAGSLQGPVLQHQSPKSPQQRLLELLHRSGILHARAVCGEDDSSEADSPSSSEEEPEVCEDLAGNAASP
# Procedure, shortened: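 Transient HepG2 transfection, NR-Gal4 chimera driving GAL4-UAS reporters; 24 h compound exposure; total RNA, oligo(dT) RT, PCR, fluorescent primer extension, capillary electrophoresis. Upward direction vs DMSO control.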
# [11] = TOX21_p53_BLA_p2_viability: Viability Assessment in the Tox21 HCT-116 p53 Agonism Beta-lactamase Assay, Phase 2 (AID 2283591);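 also: compound exposure lasted 16 h at 37 °C; actives lower the ATP signal meaning cytotoxicity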
# Procedure, shortened: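 HCT-116 p53-bla cells (4000/well) rested 5 h at 37C, then received compounds in DMSO (217-fold dilution) for 16 h at 37C, 5% CO2. After the CCF4 read, CellTiter-Glo was added; ATP luminescence was read after 30 min at room temperature.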
# [12] = TOX21_p53_BLA_p3_viability: Viability Assessment in the Tox21 HCT-116 p53 Agonism Beta-lactamase Assay, Phase 3 (AID 2283593);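 also: cells exposed to compound for 16 h before reading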
# Procedure, shortened: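 HCT-116 cells (4000/well) rested 5 h at 37C, then got DMSO compounds by pin tool (217-fold dilution) for 16 h at 37C, 5% CO2. After the bla read, CellTiter-Glo was added and luminescence read at 30 min, room temperature.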
# [13] = TOX21_p53_BLA_p4_viability: Viability Assessment in the Tox21 HCT-116 p53 Agonism Beta-lactamase Assay, Phase 4 (AID 2283597);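 also: hits lower the luminescence signal meaning cytotoxicity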
# Procedure, shortened: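 We seeded HCT116 p53 reporter cells at 4000/well and waited 5 h. We then added compounds in DMSO at a 217-fold dilution and incubated for 16 h. Viability was read as CellTiter-Glo luminescence after 30 min at RT.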
# [14] = ACEA_ER_AUC_viability: ACEA Biosciences xCELLigence Real-Time Cell Analysis on Estrogen Receptor Agonism for Viability (AID 2283782);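 also: continuous compound exposure with impedance area under curve over 80 h; hit means loss of impedance signal meaning reduced cell growth or viability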
# Procedure, shortened: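 T-47D human breast cells in phenol red-free RPMI1640 with 10% charcoal-stripped FBS were dosed with an 8-point 1:4 dilution series from 100 uM top final concentration, in duplicate. Impedance-based growth was followed for 80 h; AUC analysed versus DMSO.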
# [15] = CCTE_Harrill_HTTr_Viability_MCF7: CCTE's 6-hour Cell Viability Assessment for the High-Throughput Transcriptomics (HTTr) Platform, in MCF-7 cells cultured in DMEM + 10% fetal bovine serum, Harrill Lab (AID 2284010; active = hit-call score of the fitted dose curve at least 0.9, where 1 is the maximum; inactive = score below 0.9)
# Procedure, shortened: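 MCF-7 cells in DMEM + 10% FBS, 384-well, exposed 6 h to an eight-point dilution series. Membrane integrity scored by high-content imaging of propidium iodide exclusion; bidirectional fit versus DMSO.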
# [16] = CCTE_Harrill_HTTr_Apoptosis_MCF7: CCTE's 6-hour Apoptosis Assessment for the High-Throughput Transcriptomics (HTTr) Platform, in MCF-7 cells cultured in DMEM + 10% fetal bovine serum, Harrill Lab (AID 2284011; active = hit-call score of the fitted dose curve at least 0.9, where 1 is the maximum; inactive = score below 0.9)
# Procedure, shortened: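 Read-out: CellEvent Caspase 3/7 Green signal by high content imaging, gain-of-signal indicating apoptosis. MCF-7 cells, DMEM + 10% FBS, eight-point dilution series, 6 h exposure. Curves fitted bidirectionally relative to DMSO negative control.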
# [17] = molecular target: Nuclear receptor subfamily 1 group I member 3 (Homo sapiens) (UniProt Q14994); assay: ATG_CAR_TRANS: Attagene TRANS-FACTORIAL HepG2 Assay for human Constitutive Androstane Receptor (CAR) (AID 2282969); settings: HepG2 Attagene TRANS-FACTORIAL CAR reporter;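 also: activators raise reporter mRNA above DMSO so AC50 marks induction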
# Chain of Nuclear receptor subfamily 1 group I member 3 (Homo sapiens) (Q14994 whole entry, looked up, the tested form may be a part): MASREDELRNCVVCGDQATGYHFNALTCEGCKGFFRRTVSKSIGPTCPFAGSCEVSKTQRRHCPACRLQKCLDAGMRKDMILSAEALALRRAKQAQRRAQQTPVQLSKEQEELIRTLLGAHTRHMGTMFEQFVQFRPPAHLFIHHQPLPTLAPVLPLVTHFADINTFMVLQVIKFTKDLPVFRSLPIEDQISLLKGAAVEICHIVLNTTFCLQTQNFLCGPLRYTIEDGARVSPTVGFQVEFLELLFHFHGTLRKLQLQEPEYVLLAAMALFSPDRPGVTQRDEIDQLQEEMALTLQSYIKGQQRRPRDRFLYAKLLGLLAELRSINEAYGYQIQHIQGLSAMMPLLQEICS
# Procedure, shortened: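 HepG2 cells transiently transfected with multiplexed GAL4-UAS reporter units expressing chimeric NR-Gal4 proteins; compound exposure 24 h. Reporter mRNA measured by RT-PCR, 6-FAM labelling, HpaI digestion and capillary electrophoresis; gain-of-signal fitted against DMSO baseline.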
# [18] = molecular target: Nuclear receptor subfamily 4 group A member 2 (Homo sapiens) (UniProt P43354); assay: ATG_NURR1_TRANS: Attagene TRANS-FACTORIAL HepG2 Assay for human Nuclear Receptor Related Protein 1 (NURR1) (AID 2282985); settings: HepG2 Attagene TRANS reporter, mRNA readout
# Chain of Nuclear receptor subfamily 4 group A member 2 (Homo sapiens) (P43354 whole entry, looked up): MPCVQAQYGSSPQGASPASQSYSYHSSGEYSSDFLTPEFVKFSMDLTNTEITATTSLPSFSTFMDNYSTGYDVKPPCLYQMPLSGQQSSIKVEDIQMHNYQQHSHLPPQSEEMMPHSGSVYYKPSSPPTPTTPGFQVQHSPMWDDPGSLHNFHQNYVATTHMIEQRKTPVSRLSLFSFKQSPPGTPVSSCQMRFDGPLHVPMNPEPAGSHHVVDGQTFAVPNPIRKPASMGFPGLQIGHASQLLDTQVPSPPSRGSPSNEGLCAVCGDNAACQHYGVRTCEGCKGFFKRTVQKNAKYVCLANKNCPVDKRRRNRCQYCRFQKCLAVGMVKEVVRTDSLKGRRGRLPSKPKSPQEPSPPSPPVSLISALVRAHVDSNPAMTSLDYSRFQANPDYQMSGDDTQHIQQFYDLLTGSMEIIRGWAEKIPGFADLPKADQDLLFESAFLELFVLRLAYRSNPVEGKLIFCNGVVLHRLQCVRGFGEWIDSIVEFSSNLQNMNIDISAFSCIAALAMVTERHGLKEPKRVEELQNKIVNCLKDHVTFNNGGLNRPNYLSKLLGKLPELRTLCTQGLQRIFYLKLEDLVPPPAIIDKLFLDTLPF
# Procedure, shortened: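 After 24 h chemical dosing, total RNA from transiently transfected HepG2 cells was reverse-transcribed and reporter cDNA PCR-amplified, FAM-labelled and analysed by capillary electrophoresis. Activity fitted in positive direction, DMSO as negative control.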
# [19] = molecular target: Retinoic acid receptor alpha (Homo sapiens) (UniProt P10276); assay: ATG_DR5_RAR_CIS: Attagene CIS-FACTORIAL HepG2 Assay for human Retinoic Acid Receptor Alpha (RARE), DR5 submotif (AID 2282934; active = hit-call score of the fitted dose curve at least 0.9, where 1 is the maximum; inactive = score below 0.9); settings: HepG2 Attagene cis-factorial RARE DR5 reporter, mRNA; actives raise or lower the signal
# Chain of Retinoic acid receptor alpha (Homo sapiens) (P10276 whole entry, looked up): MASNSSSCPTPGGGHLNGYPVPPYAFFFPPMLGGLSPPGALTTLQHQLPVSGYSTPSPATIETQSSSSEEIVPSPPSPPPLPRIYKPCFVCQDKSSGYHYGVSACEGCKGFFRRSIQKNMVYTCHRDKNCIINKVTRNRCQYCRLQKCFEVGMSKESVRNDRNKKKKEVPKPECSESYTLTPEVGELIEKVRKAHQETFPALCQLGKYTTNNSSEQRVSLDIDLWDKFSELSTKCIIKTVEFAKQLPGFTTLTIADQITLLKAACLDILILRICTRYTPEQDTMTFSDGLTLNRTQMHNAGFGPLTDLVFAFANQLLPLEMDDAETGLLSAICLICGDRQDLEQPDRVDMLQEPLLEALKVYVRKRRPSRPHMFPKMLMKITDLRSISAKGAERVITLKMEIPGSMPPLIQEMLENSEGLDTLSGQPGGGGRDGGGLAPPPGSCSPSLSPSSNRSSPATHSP
# Procedure, shortened: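 HepG2 cells transiently transfected with multiplexed reporter units under cis (DR5 RARE) promoters, so endogenous transcription factor activity is measured. After 24 h compound exposure, reporter mRNA is quantified by RT-PCR with fluorescent labelling and capillary electrophoresis; bidirectional fitting versus DMSO.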
smiles,measurement,setting,value
CCC[N+](=O)[O-],outcome,[1],inactive
same,outcome,[2],inactive
same,outcome,[3],inactive
same,outcome,[4],inactive
same,outcome,[5],inactive
same,outcome,[6],inactive
same,outcome,[7],inactive
same,outcome,[8],inactive
same,outcome,[9],inactive
same,outcome,[10],inactive
same,outcome,[11],inactive
same,outcome,[12],inactive
same,outcome,[13],inactive
same,outcome,[14],inactive
same,outcome,[15],inactive
same,outcome,[16],inactive
c1ccc2c(c1)CCCC2,outcome,[1],inactive
same,outcome,[3],inactive
same,outcome,[4],inactive
same,outcome,[5],inactive
same,outcome,[6],inactive
same,outcome,[8],inactive
same,outcome,[9],inactive
same,outcome,[11],inactive
same,outcome,[12],inactive
same,outcome,[13],inactive
same,outcome,[14],inactive
CNC(=O)Oc1cc(C)c(SC)c(C)c1,outcome,[1],inactive
same,outcome,[17],inactive
same,outcome,[5],inactive
same,outcome,[18],inactive
same,outcome,[7],inactive
same,outcome,[8],inactive
same,outcome,[10],inactive
same,outcome,[15],inactive
same,outcome,[16],inactive
CCC(C)c1cc(C(C)(C)C)cc(-n2nc3ccccc3n2)c1O (stereo unspecified),outcome,[1],inactive
same,outcome,[2],inactive
same,outcome,[3],inactive
same,outcome,[6],inactive
same,outcome,[18],inactive
same,outcome,[9],inactive
same,outcome,[10],inactive
CCOC(=O)COc1ccc(Cl)cc1Cl,outcome,[19],inactive
same,outcome,[17],inactive
same,outcome,[4],inactive
same,outcome,[6],inactive
same,outcome,[7],inactive
same,outcome,[11],inactive
same,outcome,[12],inactive
same,outcome,[15],inactive
same,outcome,[16],inactive
C=Cc1cccc(CCl)c1,outcome,[1],inactive
same,outcome,[17],inactive
same,outcome,[3],inactive
same,outcome,[6],inactive
same,outcome,[18],inactive
same,outcome,[9],inactive
same,outcome,[10],inactive
same,outcome,[11],inactive
same,outcome,[12],inactive
same,outcome,[13],inactive
CN1C[C@H](C(=O)N[C@]2(C)O[C@@]3(O)[C@@H]4CCCN4C(=O)[C@H](Cc4ccccc4)N3C2=O)C=C2c3cccc4[nH]cc(c34)C[C@H]21,outcome,[1],inactive
same,outcome,[3],inactive
same,outcome,[4],inactive
same,outcome,[5],inactive
same,outcome,[18],inactive
same,outcome,[10],inactive
same,outcome,[11],inactive
same,outcome,[12],inactive
same,AC50,[13],71.4 µM (active)
same,outcome,[13],inactive
O=[N+]([O-])O,outcome,[19],inactive
same,outcome,[3],inactive
same,outcome,[4],inactive
same,outcome,[11],inactive
same,outcome,[12],inactive
same,outcome,[13],inactive
same,outcome,[14],inactive
same,outcome,[15],inactive
same,outcome,[16],inactive
O=C(O)c1cc[c]([Hg][Cl])cc1,outcome,[1],inactive
same,outcome,[2],inactive
same,outcome,[4],inactive
same,outcome,[5],inactive
same,outcome,[18],inactive
same,AC50,[7],49.3 µM (active)
same,outcome,[8],inactive
same,outcome,[10],inactive
same,outcome,[13],inactive
CCCCCCC1CCOC1=O (stereo unspecified),outcome,[19],inactive
same,outcome,[3],inactive
same,outcome,[4],inactive
same,outcome,[6],inactive
same,outcome,[8],inactive
same,AC50,[14],23.3 µM (active)
CC(C)CCCCCCCOP(=O)(Oc1ccccc1)Oc1ccccc1,outcome,[1],inactive
same,outcome,[2],inactive
same,outcome,[17],inactive
same,outcome,[4],inactive
same,outcome,[5],inactive
same,outcome,[6],inactive
same,AC50,[18],26.6 µM (active)
same,outcome,[7],inactive
same,outcome,[11],inactive
same,outcome,[12],inactive
same,outcome,[13],inactive
same,outcome,[14],inactive
CCC(C)(C)O,outcome,[2],inactive
same,outcome,[17],inactive
same,outcome,[4],inactive
same,outcome,[6],inactive
same,outcome,[18],inactive
same,outcome,[9],inactive
same,outcome,[14],inactive
same,outcome,[15],inactive
same,outcome,[16],inactive
CC(C)[C@@H](C(=O)O[C@@H](C#N)c1cccc(Oc2ccccc2)c1)c1ccc(Cl)cc1,outcome,[17],inactive
same,outcome,[4],inactive
same,outcome,[18],inactive
same,outcome,[7],inactive
same,outcome,[10],inactive
same,outcome,[11],inactive
same,outcome,[13],inactive
same,outcome,[15],inactive
same,outcome,[16],inactive
